# Values joined by “and” are separate entries in the source; they are usually repeats but may differ in a detail not shown here. Identical values can stand only once. Like-named read-outs stand apart in the source and are kept apart here.
# Columns and labels:
# PFTK1 = test system: T1, PFTK1; conditions: concentration: 1 μM, replicates: in singlicate, n = 1
# T1 construct: gene CDK14
# PHKG1 = conditions: concentration: 1 μM, replicates: in singlicate; n = 1
# PHKG2 = conditions: concentration: 1 μM, replicates: in singlicate, n = 1
# PIK3C2B = conditions: concentration: 1 μM, replicates: in singlicate; n = 1
# PIK3C2G = conditions: concentration: 1 μM, replicates: in singlicate, n = 1
# PIK3CA = conditions: concentration: 1 μM, replicates: in singlicate; n = 1
# PIK3CB = conditions: concentration: 1 μM, replicates: in singlicate; n = 1
# PIK3CD = conditions: concentration: 1 μM, replicates: in singlicate, n = 1
# PIK3CG = conditions: concentration: 1 μM, replicates: in singlicate; n = 1
# PIK4CB = test system: T2, PIK4CB; conditions: concentration: 1 μM, replicates: in singlicate, n = 1
# T2 construct: gene PI4KB
# PIKFYVE = conditions: concentration: 1 μM, replicates: in singlicate, n = 1
# PIM1 = conditions: concentration: 1 μM, replicates: in singlicate; n = 1
# PIM2 = conditions: concentration: 1 μM, replicates: in singlicate; n = 1
# PIM3 = conditions: concentration: 1 μM, replicates: in singlicate; n = 1
# PIP5K1A = conditions: concentration: 1 μM, replicates: in singlicate, n = 1
# PIP5K1C = conditions: concentration: 1 μM, replicates: in singlicate, n = 1
# PIP5K2B = conditions: concentration: 1 μM, replicates: in singlicate, n = 1
# PIP5K2C = test system: T3, PIP5K2C; conditions: concentration: 1 μM, replicates: in singlicate, n = 1
# T3 construct: gene PIP4K2C
# PKAC-alpha = test system: T4, PKAC-alpha; conditions: concentration: 1 μM, replicates: in singlicate, n = 1
# T4 construct: gene PRKACA
# PKAC-beta = test system: T5, PKAC-beta; conditions: concentration: 1 μM, replicates: in singlicate, n = 1
# T5 construct: gene PRKACB
# 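Also: KINOMEscan kinase panel screen.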
smiles,measurement,setting,value
Cc1cccc(Cn2ccn3c(=O)cc(N4CCOCC4)nc23)c1 [GSK2297542],%Inh,PFTK1,15%
same,%Inh,PHKG1,1%
same,%Inh,PHKG2,8%
same,%Inh,PIK3C2B,4%
same,%Inh,PIK3C2G,0%
same,%Inh,PIK3CA,12%
same,%Inh,PIK3CB,100%
same,%Inh,PIK3CD,52%
same,%Inh,PIK3CG,10%
same,%Inh,PIK4CB,0%
same,%Inh,PIKFYVE,0%
same,%Inh,PIM1,29%
same,%Inh,PIM2,0%
same,%Inh,PIM3,13%
same,%Inh,PIP5K1A,0%
same,%Inh,PIP5K1C,36%
same,%Inh,PIP5K2B,2%
same,%Inh,PIP5K2C,6%
same,%Inh,PKAC-alpha,16%
same,%Inh,PKAC-beta,1%
CN(C(=O)c1ccc(-c2cc(-c3c[nH]nc3-c3ccccn3)ccn2)cc1)C1CCOCC1 [GW810083],%Inh,PFTK1,0%
same,%Inh,PHKG1,1%
same,%Inh,PHKG2,12%
same,%Inh,PIK3C2B,0%
same,%Inh,PIK3C2G,10%
same,%Inh,PIK3CA,0%
same,%Inh,PIK3CB,0%
same,%Inh,PIK3CD,1%
same,%Inh,PIK3CG,32%
same,%Inh,PIK4CB,40%
same,%Inh,PIKFYVE,40%
same,%Inh,PIM1,0%
same,%Inh,PIM2,0%
same,%Inh,PIM3,0%
same,%Inh,PIP5K1A,0%
same,%Inh,PIP5K1C,31%
same,%Inh,PIP5K2B,0%
same,%Inh,PIP5K2C,49%
same,%Inh,PKAC-alpha,0%
same,%Inh,PKAC-beta,0%
CC(C)(CN)c1nc(-c2ccc(Cl)c(O)c2)c(-c2ccncc2)[nH]1.O=C(O)C(F)(F)F [SB-477794],%Inh,PFTK1; 1 µM,6% and 3%
same,%Inh,PHKG1,0%
same,%Inh,PHKG2; 1 µM,12% and 0%
same,%Inh,PIK3C2B,0%
same,%Inh,PIK3C2G; 1 µM,0% and 5%
same,%Inh,PIK3CA,0%
same,%Inh,PIK3CB,0%
same,%Inh,PIK3CD; 1 µM,20% and 5%
same,%Inh,PIK3CG,0%
same,%Inh,PIK4CB; 1 µM,25% and 0%
same,%Inh,PIKFYVE; 1 µM,31% and 49%
same,%Inh,PIM1,0%
same,%Inh,PIM2,0%
same,%Inh,PIM3,0%
same,%Inh,PIP5K1A; 1 µM,40% and 61%
same,%Inh,PIP5K1C; 1 µM,3% and 61%
same,%Inh,PIP5K2B; 1 µM,0% and 19%
same,%Inh,PIP5K2C; 1 µM,64% and 49%
same,%Inh,PKAC-alpha; 1 µM,86% and 87%
same,%Inh,PKAC-beta; 1 µM,56% and 89%
COc1cc2ncn(-c3cc(OCc4sccc4Cl)c(C(N)=O)s3)c2cc1OC [GSK448459],%Inh,PFTK1,12%
same,%Inh,PHKG1,0%
same,%Inh,PHKG2,0%
same,%Inh,PIK3C2B,15%
same,%Inh,PIK3C2G,0%
same,%Inh,PIK3CA,0%
same,%Inh,PIK3CB,0%
same,%Inh,PIK3CD,30%
same,%Inh,PIK3CG,35%
same,%Inh,PIK4CB,0%
same,%Inh,PIKFYVE,0%
same,%Inh,PIM1,11%
same,%Inh,PIM2,0%
same,%Inh,PIM3,0%
same,%Inh,PIP5K1A,41%
same,%Inh,PIP5K1C,79%
same,%Inh,PIP5K2B,20%
same,%Inh,PIP5K2C,50%
same,%Inh,PKAC-alpha,0%
same,%Inh,PKAC-beta,0%
Cc1nnc(-c2ccc3ncc(-c4ccc(S(C)=O)cc4)n3c2)o1 (stereo not drawn),%Inh,PFTK1,0%
same,%Inh,PHKG1,20%
same,%Inh,PHKG2,0%
same,%Inh,PIK3C2B,13%
same,%Inh,PIK3C2G,28%
same,%Inh,PIK3CA,3%
same,%Inh,PIK3CB,64%
same,%Inh,PIK3CD,0%
same,%Inh,PIK3CG,3%
same,%Inh,PIK4CB,0%
same,%Inh,PIKFYVE,0%
same,%Inh,PIM1,0%
same,%Inh,PIM2,2%
same,%Inh,PIM3,0%
same,%Inh,PIP5K1A,2%
same,%Inh,PIP5K1C,0%
same,%Inh,PIP5K2B,39%
same,%Inh,PIP5K2C,0%
same,%Inh,PKAC-alpha,2%
same,%Inh,PKAC-beta,8%
COc1ccc(S(=O)(=O)NC2CCN(c3cc(C)nc(Nc4cccc(C#N)c4)n3)CC2)cc1.O=C(O)C(F)(F)F [GSK1653539],%Inh,PFTK1,11%
same,%Inh,PHKG1,0%
same,%Inh,PHKG2,9%
same,%Inh,PIK3C2B,12%
same,%Inh,PIK3C2G,0%
same,%Inh,PIK3CA,6%
same,%Inh,PIK3CB,100%
same,%Inh,PIK3CD,0%
same,%Inh,PIK3CG,33%
same,%Inh,PIK4CB,0%
same,%Inh,PIKFYVE,0%
same,%Inh,PIM1,25%
same,%Inh,PIM2,0%
same,%Inh,PIM3,0%
same,%Inh,PIP5K1A,0%
same,%Inh,PIP5K1C,11%
same,%Inh,PIP5K2B,0%
same,%Inh,PIP5K2C,37%
same,%Inh,PKAC-alpha,0%
same,%Inh,PKAC-beta,0%
O=C1NC(=O)C(N2CCc3ccccc32)=C1c1cccc(Cl)c1 [SB-408010],%Inh,PFTK1,5%
same,%Inh,PHKG1,0%
same,%Inh,PHKG2,0%
same,%Inh,PIK3C2B,0%
same,%Inh,PIK3C2G,0%
same,%Inh,PIK3CA,0%
same,%Inh,PIK3CB,33%
same,%Inh,PIK3CD,9%
same,%Inh,PIK3CG,0%
same,%Inh,PIK4CB,5%
same,%Inh,PIKFYVE,4%
same,%Inh,PIM1,16%
same,%Inh,PIM2,9%
same,%Inh,PIM3,6%
same,%Inh,PIP5K1A,0%
same,%Inh,PIP5K1C,39%
same,%Inh,PIP5K2B,0%
same,%Inh,PIP5K2C,0%
same,%Inh,PKAC-alpha,11%
same,%Inh,PKAC-beta,14%
CC(C)Oc1ccc2c(-c3ccnc(Nc4ccc(N5CCN(C)CC5)cc4)n3)cnn2n1 [GW696155],%Inh,PFTK1,55%
same,%Inh,PHKG1,51%
same,%Inh,PHKG2,84%
same,%Inh,PIK3C2B,0%
same,%Inh,PIK3C2G,0%
same,%Inh,PIK3CA,0%
same,%Inh,PIK3CB,21%
same,%Inh,PIK3CD,45%
same,%Inh,PIK3CG,30%
same,%Inh,PIK4CB,33%
same,%Inh,PIKFYVE,92.8%
same,%Inh,PIM1,37%
same,%Inh,PIM2,0%
same,%Inh,PIM3,42%
same,%Inh,PIP5K1A,14%
same,%Inh,PIP5K1C,47%
same,%Inh,PIP5K2B,73%
same,%Inh,PIP5K2C,87%
same,%Inh,PKAC-alpha,3%
same,%Inh,PKAC-beta,0%
Nc1nc(-c2ccc3c(N)n[nH]c3c2)cc(N2CCCC2)n1 [GSK2227430],%Inh,PFTK1,0%
same,%Inh,PHKG1,0%
same,%Inh,PHKG2,0%
same,%Inh,PIK3C2B,0%
same,%Inh,PIK3C2G,0%
same,%Inh,PIK3CA,0%
same,%Inh,PIK3CB,0%
same,%Inh,PIK3CD,0%
same,%Inh,PIK3CG,0%
same,%Inh,PIK4CB,14%
same,%Inh,PIKFYVE,0%
same,%Inh,PIM1,20%
same,%Inh,PIM2,0%
same,%Inh,PIM3,0%
same,%Inh,PIP5K1A,0%
same,%Inh,PIP5K1C,26%
same,%Inh,PIP5K2B,0%
same,%Inh,PIP5K2C,0%
same,%Inh,PKAC-alpha,0%
same,%Inh,PKAC-beta,0%
Cl.Oc1cccc(Nc2ccnc3cc(-c4ccncc4)ccc23)c1 [GW494601],%Inh,PFTK1,12%
same,%Inh,PHKG1,0%
same,%Inh,PHKG2,0%
same,%Inh,PIK3C2B,13%
same,%Inh,PIK3C2G,2%
same,%Inh,PIK3CA,0%
same,%Inh,PIK3CB,0%
same,%Inh,PIK3CD,22%
same,%Inh,PIK3CG,0%
same,%Inh,PIK4CB,0%
same,%Inh,PIKFYVE,44%
same,%Inh,PIM1,28%
same,%Inh,PIM2,0%
same,%Inh,PIM3,0%
same,%Inh,PIP5K1A,35%
same,%Inh,PIP5K1C,75%
same,%Inh,PIP5K2B,9%
same,%Inh,PIP5K2C,85%
same,%Inh,PKAC-alpha,0%
same,%Inh,PKAC-beta,0%
CCc1ccnc(/C=C/c2n[nH]c3cc(Sc4ccccc4C(=O)NC)ccc23)c1,%Inh,PFTK1,8%
same,%Inh,PHKG1,17%
same,%Inh,PHKG2,6%
same,%Inh,PIK3C2B,0%
same,%Inh,PIK3C2G,0%
same,%Inh,PIK3CA,0%
same,%Inh,PIK3CB,0%
same,%Inh,PIK3CD,10%
same,%Inh,PIK3CG,0%
same,%Inh,PIK4CB,0%
same,%Inh,PIKFYVE,0%
same,%Inh,PIM1,0%
same,%Inh,PIM2,0%
same,%Inh,PIM3,0%
same,%Inh,PIP5K1A,5%
same,%Inh,PIP5K1C,0%
same,%Inh,PIP5K2B,27%
same,%Inh,PIP5K2C,0%
same,%Inh,PKAC-alpha,0%
same,%Inh,PKAC-beta,0%
Fc1ccc(-c2ncn(CCCN3CCOCC3)c2-c2cccnc2)cc1 [SB-211743],%Inh,PFTK1,0%
same,%Inh,PHKG1,3%
same,%Inh,PHKG2,0%
same,%Inh,PIK3C2B,0%
same,%Inh,PIK3C2G,0%
same,%Inh,PIK3CA,10%
same,%Inh,PIK3CB,0%
same,%Inh,PIK3CD,0%
same,%Inh,PIK3CG,0%
same,%Inh,PIK4CB,17%
same,%Inh,PIKFYVE,0%
same,%Inh,PIM1,12%
same,%Inh,PIM2,2%
same,%Inh,PIM3,0%
same,%Inh,PIP5K1A,5%
same,%Inh,PIP5K1C,0%
same,%Inh,PIP5K2B,5%
same,%Inh,PIP5K2C,0%
same,%Inh,PKAC-alpha,0%
same,%Inh,PKAC-beta,25%
